# From the supplement of paper PMC6411743
# ± gives the standard deviation of the averaged measurements. Targets with the largest changes are over-represented here; the source holds about 5,400 in all.
# Compound: Nc1nc2c(ncn2[C@@H]2O[C@H](COP(=O)(O)OP(=O)(O)OP(=O)(O)O)[C@@H](O)[C@H]2O)c(=O)[nH]1 [guanosine triphosphate]
# Test: NP40-soluble protein abundance relative to vehicle (solubility fold change) (ratio); higher = more soluble protein in presence of GTP
# In short: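 Crude Jurkat lysate, prepared by Dounce homogenisation, was exposed to eight concentrations from 0.1 to 10 mM for 10 min at room temperature and then 3 min at 37 °C. Solubilisation used 0.8% NP40 with benzonase for 60 min at 4 °C, followed by ultracentrifugation and TMT labelling of the supernatant for LC-MS/MS. After vsn normalisation of intensities, each value is the fold change against the detergent-processed vehicle within each replicate, across three independent experiments.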
# UniProt Q96ES7, sequence (Q96ES7 whole entry): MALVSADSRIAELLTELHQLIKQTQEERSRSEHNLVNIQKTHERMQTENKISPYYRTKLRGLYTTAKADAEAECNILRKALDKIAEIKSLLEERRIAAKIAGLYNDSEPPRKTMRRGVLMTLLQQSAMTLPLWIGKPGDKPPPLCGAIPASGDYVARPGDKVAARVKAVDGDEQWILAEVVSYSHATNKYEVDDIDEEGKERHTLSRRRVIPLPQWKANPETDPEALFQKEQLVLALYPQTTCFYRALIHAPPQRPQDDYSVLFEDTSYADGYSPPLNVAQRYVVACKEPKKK
# UniProt Q96CT7, sequence (Q96CT7 whole entry): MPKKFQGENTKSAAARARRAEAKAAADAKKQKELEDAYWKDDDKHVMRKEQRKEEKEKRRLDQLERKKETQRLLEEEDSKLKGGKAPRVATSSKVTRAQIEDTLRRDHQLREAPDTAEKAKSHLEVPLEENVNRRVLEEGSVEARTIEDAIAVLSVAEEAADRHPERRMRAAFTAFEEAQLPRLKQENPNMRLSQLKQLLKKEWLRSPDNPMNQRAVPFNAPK
# UniProt Q9UBD5, sequence (Q9UBD5 whole entry): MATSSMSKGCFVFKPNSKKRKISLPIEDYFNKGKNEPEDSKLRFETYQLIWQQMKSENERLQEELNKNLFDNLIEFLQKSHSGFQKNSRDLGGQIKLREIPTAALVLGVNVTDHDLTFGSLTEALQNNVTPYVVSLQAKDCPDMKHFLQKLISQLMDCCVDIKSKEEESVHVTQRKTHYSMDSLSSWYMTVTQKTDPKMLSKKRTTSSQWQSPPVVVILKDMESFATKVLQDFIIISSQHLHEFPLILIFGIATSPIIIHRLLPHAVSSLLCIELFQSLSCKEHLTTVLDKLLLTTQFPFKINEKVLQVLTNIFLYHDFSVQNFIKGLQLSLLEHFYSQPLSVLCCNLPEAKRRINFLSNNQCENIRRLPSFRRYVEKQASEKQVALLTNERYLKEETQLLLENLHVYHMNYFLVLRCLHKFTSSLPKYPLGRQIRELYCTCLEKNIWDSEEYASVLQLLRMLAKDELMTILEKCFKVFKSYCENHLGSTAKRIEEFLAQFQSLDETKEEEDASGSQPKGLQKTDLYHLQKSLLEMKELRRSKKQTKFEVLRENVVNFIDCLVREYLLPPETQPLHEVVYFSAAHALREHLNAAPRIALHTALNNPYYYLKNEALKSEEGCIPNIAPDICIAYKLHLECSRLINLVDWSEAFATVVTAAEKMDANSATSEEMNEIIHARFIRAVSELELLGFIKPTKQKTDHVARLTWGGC
# UniProt Q9UII2, sequence (Q9UII2 whole entry): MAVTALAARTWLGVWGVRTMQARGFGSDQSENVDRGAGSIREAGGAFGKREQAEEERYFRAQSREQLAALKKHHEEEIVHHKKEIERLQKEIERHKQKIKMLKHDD
# UniProt Q9UMX0, sequence (Q9UMX0 whole entry): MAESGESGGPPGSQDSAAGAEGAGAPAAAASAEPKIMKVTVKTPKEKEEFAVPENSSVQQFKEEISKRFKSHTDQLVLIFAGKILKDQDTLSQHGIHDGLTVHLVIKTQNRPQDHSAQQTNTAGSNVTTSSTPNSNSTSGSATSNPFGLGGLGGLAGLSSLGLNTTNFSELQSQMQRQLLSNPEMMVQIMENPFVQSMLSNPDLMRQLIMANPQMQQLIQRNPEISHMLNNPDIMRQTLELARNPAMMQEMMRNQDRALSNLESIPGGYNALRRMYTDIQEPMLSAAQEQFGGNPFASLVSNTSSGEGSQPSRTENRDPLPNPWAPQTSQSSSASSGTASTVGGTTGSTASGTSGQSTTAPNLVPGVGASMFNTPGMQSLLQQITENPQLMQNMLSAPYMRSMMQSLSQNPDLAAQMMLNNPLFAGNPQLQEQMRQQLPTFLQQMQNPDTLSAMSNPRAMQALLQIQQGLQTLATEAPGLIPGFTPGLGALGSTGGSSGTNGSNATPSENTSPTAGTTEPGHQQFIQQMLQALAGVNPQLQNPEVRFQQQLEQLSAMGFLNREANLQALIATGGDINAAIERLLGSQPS
# UniProt Q9NX24, sequence (Q9NX24 whole entry): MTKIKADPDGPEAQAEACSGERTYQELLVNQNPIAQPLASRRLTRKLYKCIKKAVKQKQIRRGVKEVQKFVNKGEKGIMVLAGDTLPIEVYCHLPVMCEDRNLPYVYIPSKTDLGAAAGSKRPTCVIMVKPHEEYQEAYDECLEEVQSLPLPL
# UniProt Q9UKA9, sequence (Q9UKA9 whole entry): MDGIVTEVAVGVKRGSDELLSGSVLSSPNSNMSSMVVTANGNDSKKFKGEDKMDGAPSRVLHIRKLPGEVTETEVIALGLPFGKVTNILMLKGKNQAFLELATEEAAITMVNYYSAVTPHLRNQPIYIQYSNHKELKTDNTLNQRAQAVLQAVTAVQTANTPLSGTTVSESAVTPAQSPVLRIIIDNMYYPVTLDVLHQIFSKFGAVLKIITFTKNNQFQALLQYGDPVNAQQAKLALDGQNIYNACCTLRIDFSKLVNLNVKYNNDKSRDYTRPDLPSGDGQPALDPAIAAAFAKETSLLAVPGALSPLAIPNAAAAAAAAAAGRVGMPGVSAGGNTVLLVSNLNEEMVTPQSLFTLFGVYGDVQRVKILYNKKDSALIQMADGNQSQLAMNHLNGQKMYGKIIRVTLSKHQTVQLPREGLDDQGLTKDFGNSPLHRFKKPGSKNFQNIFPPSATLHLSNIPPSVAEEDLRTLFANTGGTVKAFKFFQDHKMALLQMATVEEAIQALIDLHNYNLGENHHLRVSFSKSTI
# UniProt Q9H4I2, sequence (Q9H4I2 whole entry): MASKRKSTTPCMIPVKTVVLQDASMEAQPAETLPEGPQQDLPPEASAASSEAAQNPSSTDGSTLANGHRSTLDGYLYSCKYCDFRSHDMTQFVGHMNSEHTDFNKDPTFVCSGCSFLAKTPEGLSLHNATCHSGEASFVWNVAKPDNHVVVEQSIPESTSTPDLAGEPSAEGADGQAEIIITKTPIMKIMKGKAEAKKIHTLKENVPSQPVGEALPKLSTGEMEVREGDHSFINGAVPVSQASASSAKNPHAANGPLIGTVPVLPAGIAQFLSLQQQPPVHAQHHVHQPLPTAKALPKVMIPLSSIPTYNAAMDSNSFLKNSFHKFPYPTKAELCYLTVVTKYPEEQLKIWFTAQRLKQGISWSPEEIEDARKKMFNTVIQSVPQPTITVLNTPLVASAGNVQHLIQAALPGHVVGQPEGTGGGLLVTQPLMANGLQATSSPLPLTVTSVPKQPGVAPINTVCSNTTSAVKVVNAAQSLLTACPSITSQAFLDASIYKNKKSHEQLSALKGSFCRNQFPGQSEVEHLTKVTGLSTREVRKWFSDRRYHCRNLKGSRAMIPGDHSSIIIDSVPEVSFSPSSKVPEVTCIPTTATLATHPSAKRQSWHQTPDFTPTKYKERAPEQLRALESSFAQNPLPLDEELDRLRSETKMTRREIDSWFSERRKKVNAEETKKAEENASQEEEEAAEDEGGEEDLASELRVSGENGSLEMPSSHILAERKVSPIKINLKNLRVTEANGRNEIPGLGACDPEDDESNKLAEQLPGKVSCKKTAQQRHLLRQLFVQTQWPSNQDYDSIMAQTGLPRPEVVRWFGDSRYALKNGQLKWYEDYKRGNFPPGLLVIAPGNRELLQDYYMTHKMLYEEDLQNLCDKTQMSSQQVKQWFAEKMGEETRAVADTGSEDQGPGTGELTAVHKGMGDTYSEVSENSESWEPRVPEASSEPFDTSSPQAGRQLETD
# UniProt Q9NVP1, sequence (Q9NVP1 whole entry): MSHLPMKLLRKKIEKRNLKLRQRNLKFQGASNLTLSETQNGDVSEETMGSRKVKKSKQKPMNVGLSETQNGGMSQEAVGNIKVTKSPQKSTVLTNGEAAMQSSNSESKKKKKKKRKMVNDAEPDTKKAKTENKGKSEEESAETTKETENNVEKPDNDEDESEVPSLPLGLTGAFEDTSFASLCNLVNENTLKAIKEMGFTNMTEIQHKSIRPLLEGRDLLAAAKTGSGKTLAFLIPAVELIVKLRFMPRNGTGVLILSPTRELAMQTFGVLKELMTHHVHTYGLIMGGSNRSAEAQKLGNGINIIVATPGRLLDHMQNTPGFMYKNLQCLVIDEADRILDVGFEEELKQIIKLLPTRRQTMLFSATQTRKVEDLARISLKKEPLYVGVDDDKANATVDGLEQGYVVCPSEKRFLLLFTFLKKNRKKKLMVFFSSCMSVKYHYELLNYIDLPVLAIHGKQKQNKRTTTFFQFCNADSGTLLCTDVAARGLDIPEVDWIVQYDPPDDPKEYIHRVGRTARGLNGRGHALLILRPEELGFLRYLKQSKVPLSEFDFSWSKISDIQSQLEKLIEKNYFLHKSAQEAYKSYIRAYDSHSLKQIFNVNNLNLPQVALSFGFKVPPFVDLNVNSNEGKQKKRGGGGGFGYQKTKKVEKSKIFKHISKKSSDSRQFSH
# UniProt Q9NVK5, sequence (Q9NVK5 whole entry): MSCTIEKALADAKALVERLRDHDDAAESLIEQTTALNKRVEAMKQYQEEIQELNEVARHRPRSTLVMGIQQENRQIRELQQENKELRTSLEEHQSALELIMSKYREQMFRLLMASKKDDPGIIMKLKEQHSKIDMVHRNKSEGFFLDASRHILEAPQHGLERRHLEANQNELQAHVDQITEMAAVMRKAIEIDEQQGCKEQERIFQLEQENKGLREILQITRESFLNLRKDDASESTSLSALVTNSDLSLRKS
# UniProt Q96EM0, sequence (Q96EM0 whole entry): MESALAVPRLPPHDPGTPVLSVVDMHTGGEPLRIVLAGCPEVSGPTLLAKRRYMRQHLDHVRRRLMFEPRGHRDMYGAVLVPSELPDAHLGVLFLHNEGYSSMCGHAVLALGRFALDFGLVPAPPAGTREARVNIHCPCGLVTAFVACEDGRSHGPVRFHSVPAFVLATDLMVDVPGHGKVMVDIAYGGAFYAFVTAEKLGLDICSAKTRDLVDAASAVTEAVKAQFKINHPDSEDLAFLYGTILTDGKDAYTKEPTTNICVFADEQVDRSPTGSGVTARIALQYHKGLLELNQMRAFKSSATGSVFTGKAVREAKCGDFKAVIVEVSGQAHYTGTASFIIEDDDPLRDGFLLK
Target,NP40-soluble protein abundance (concentration: 0.1mM),NP40-soluble protein abundance (concentration: 0.5mM),NP40-soluble protein abundance (concentration: 1mM),NP40-soluble protein abundance (concentration: 2mM),NP40-soluble protein abundance (concentration: 4mM),NP40-soluble protein abundance (concentration: 6mM),NP40-soluble protein abundance (concentration: 8mM),NP40-soluble protein abundance (concentration: 10mM)
DDX49 (UniProt Q9Y6V7),1.02 ± 0.056,1.01 ± 0.047,1.03 ± 0.026,1.05 ± 0.072,1.12 ± 0.037,1.19 ± 0.022,1.26 ± 0.076,1.21 ± 0.077
DMAP1 (UniProt Q9NPF5),1.04 ± 0.056,1.06 ± 0.059,1.11 ± 0.079,1.17 ± 0.099,1.22 ± 0.12,1.24 ± 0.15,1.29 ± 0.2,1.26 ± 0.18
UniProt Q9UII2,0.946 ± 0.08,0.972 ± 0.11,1.01 ± 0.078,0.936 ± 0.1,0.875 ± 0.1,0.908 ± 0.14,0.93 ± 0.07,0.963 ± 0.07
CCDC124 (UniProt Q96CT7),1.01 ± 0.047,0.984 ± 0.019,1.12 ± 0.063,1.17 ± 0.067,1.41 ± 0.17,1.57 ± 0.22,1.61 ± 0.22,2.24 ± 0.18
UniProt Q9UMX0|Q9UMX0-2,0.999 ± 0.07,0.998 ± 0.015,1.09 ± 0.11,1.02 ± 0.032,1.012 ± 0.0015,0.994 ± 0.039,1.02 ± 0.053,1.01 ± 0.039
ATP6V1D (UniProt Q9Y5K8),1.04 ± 0.016,1.06 ± 0.03,1.04 ± 0.03,1.06 ± 0.022,1.056 ± 0.0052,1.03 ± 0.05,1.02 ± 0.045,0.992 ± 0.018
UniProt Q9NVK5|Q9NVK5-2,0.987 ± 0.072,0.945 ± 0.1,1.16 ± 0.17,1.11 ± 0.086,1.13 ± 0.1,1.19 ± 0.092,1.28 ± 0.17,1.27 ± 0.2
UniProt Q96ES7,1.21 ± 0.22,1.12 ± 0.13,1.25 ± 0.19,1.14 ± 0.12,1.26 ± 0.11,1.17 ± 0.11,1.38 ± 0.32,1.12 ± 0.096
NUDC (UniProt Q9Y266),0.924 ± 0.044,0.938 ± 0.06,0.931 ± 0.058,0.88 ± 0.077,0.852 ± 0.063,0.893 ± 0.076,0.885 ± 0.056,0.872 ± 0.069
PUS7 (UniProt Q96PZ0),0.992 ± 0.013,0.992 ± 0.016,0.944 ± 0.046,0.944 ± 0.029,0.907 ± 0.053,0.917 ± 0.022,0.889 ± 0.038,0.892 ± 0.059
NHP2 (UniProt Q9NX24),0.959 ± 0.056,0.942 ± 0.054,1.02 ± 0.069,1.09 ± 0.067,1.2 ± 0.096,1.39 ± 0.16,1.45 ± 0.16,1.75 ± 0.35
ZHX3 (UniProt Q9H4I2),0.975 ± 0.062,0.94 ± 0.043,0.994 ± 0.1,1.01 ± 0.099,0.967 ± 0.039,1.01 ± 0.079,1.05 ± 0.07,1.05 ± 0.11
DNAJB11 (UniProt Q9UBS4),1.01 ± 0.027,1.02 ± 0.048,1.03 ± 0.059,1 ± 0.048,1.01 ± 0.051,1.02 ± 0.046,1.005 ± 0.0044,0.982 ± 0.029
DDX23 (UniProt Q9BUQ8),1.04 ± 0.036,1.09 ± 0.067,1.19 ± 0.12,1.27 ± 0.075,1.55 ± 0.18,1.62 ± 0.19,1.89 ± 0.28,1.93 ± 0.23
UniProt Q9BX67,1.04 ± 0.013,0.954 ± 0.065,0.965 ± 0.026,0.913 ± 0.066,0.905 ± 0.046,0.88 ± 0.086,0.953 ± 0.035,0.897 ± 0.06
NOP58 (UniProt Q9Y2X3),1.01 ± 0.049,1.02 ± 0.019,1.07 ± 0.075,1.19 ± 0.044,1.4 ± 0.066,1.58 ± 0.13,1.77 ± 0.11,2.07 ± 0.16
UniProt Q9Y2C4|Q9Y2C4-3|Q9Y2C4-4,1.2 ± 0.083,1.12 ± 0.049,1.11 ± 0.083,1.14 ± 0.088,1.08 ± 0.033,1.07 ± 0.081,1.01 ± 0.034,1.03 ± 0.044
DDX21 (UniProt Q9NR30),1.11 ± 0.027,1.1 ± 0.048,1.18 ± 0.026,1.32 ± 0.019,1.56 ± 0.018,1.82 ± 0.028,2.13 ± 0.038,2.698 ± 0.024
CLIC4 (UniProt Q9Y696),1 ± 0.088,0.929 ± 0.063,0.966 ± 0.1,0.88 ± 0.1,0.976 ± 0.13,0.909 ± 0.1,0.973 ± 0.12,0.866 ± 0.08

Target,NP40-soluble protein abundance (concentration: 0.1mM),NP40-soluble protein abundance (concentration: 0.5mM),NP40-soluble protein abundance (concentration: 1mM),NP40-soluble protein abundance (concentration: 2mM),NP40-soluble protein abundance (concentration: 4mM),NP40-soluble protein abundance (concentration: 6mM),NP40-soluble protein abundance (concentration: 8mM),NP40-soluble protein abundance (concentration: 10mM)
UniProt Q9UKA9|Q9UKA9-4,1.04 ± 0.021,0.985 ± 0.025,1.01 ± 0.014,0.989 ± 0.045,0.947 ± 0.051,0.955 ± 0.036,0.963 ± 0.029,0.906 ± 0.027
DDX18 (UniProt Q9NVP1),1.084 ± 0.0038,1.11 ± 0.024,1.08 ± 0.021,1.2 ± 0.071,1.42 ± 0.057,1.55 ± 0.061,1.69 ± 0.043,1.94 ± 0.066
NCAPG (UniProt Q9BPX3),0.992 ± 0.015,1.06 ± 0.016,0.986 ± 0.03,1.03 ± 0.044,0.978 ± 0.042,1.01 ± 0.047,0.987 ± 0.056,1.01 ± 0.031
UniProt Q9UJX5|Q9UJX5-3|Q9UJX5-2,1.2 ± 0.19,1.24 ± 0.3,1.15 ± 0.19,1.27 ± 0.23,1.25 ± 0.27,1.23 ± 0.32,1.2 ± 0.23,1.13 ± 0.17
UniProt Q9P287|Q9P287-2,1.03 ± 0.026,0.973 ± 0.032,0.971 ± 0.066,0.953 ± 0.059,0.99 ± 0.083,0.913 ± 0.069,0.943 ± 0.058,0.946 ± 0.075
UniProt Q96EM0,0.976 ± 0.19,0.971 ± 0.15,0.869 ± 0.093,0.892 ± 0.11,1.02 ± 0.026,0.929 ± 0.095,0.85 ± 0.16,0.895 ± 0.085
UniProt Q9HD33|Q9HD33-2,1.01 ± 0.017,1.16 ± 0.087,1.34 ± 0.23,1.55 ± 0.39,1.7 ± 0.52,1.86 ± 0.49,2.03 ± 0.59,2.05 ± 0.64
UniProt Q9Y3D0,0.836 ± 0.067,0.869 ± 0.033,1.02 ± 0.042,1.04 ± 0.049,0.987 ± 0.043,1.04 ± 0.013,1.04 ± 0.089,1.09 ± 0.17
UniProt Q9NZM5,0.985 ± 0.053,0.939 ± 0.14,1.04 ± 0.083,1.03 ± 0.17,1.05 ± 0.16,1.07 ± 0.21,1.18 ± 0.17,1.13 ± 0.093
UniProt Q9H8Y8|Q9H8Y8-3,0.893 ± 0.088,0.934 ± 0.09,0.911 ± 0.095,0.873 ± 0.087,0.836 ± 0.091,0.858 ± 0.059,0.884 ± 0.091,0.892 ± 0.12
UniProt Q9UBD5|Q9UBD5-2,0.981 ± 0.061,1.06 ± 0.076,0.957 ± 0.092,1.04 ± 0.049,0.998 ± 0.069,1.04 ± 0.04,1.02 ± 0.1,1.07 ± 0.018
UniProt Q9C0B5|Q9C0B5-2,1.02 ± 0.049,0.949 ± 0.024,0.96 ± 0.018,0.938 ± 0.012,0.903 ± 0.018,0.909 ± 0.019,1.02 ± 0.03,0.997 ± 0.029
UniProt Q96RW7|Q96RW7-2,1.17 ± 0.29,1.11 ± 0.23,0.938 ± 0.16,1.06 ± 0.37,0.985 ± 0.2,0.889 ± 0.19,0.892 ± 0.13,0.924 ± 0.16
UniProt Q96L91|Q96L91-2|Q96L91-3|Q96L91-5,1.03 ± 0.021,1.06 ± 0.04,1.12 ± 0.03,1.18 ± 0.061,1.24 ± 0.13,1.26 ± 0.14,1.32 ± 0.22,1.34 ± 0.23
UniProt Q96T23|Q96T23-2,1.02 ± 0.028,1.09 ± 0.081,1.25 ± 0.014,1.45 ± 0.1,1.72 ± 0.22,2.07 ± 0.29,2.49 ± 0.49,2.71 ± 0.62
SEC63 (UniProt Q9UGP8),0.964 ± 0.023,0.977 ± 0.022,0.935 ± 0.045,0.926 ± 0.036,0.913 ± 0.073,0.927 ± 0.026,0.93 ± 0.022,0.897 ± 0.03
RNF181 (UniProt Q9P0P0),0.961 ± 0.027,0.925 ± 0.028,1.05 ± 0.077,1.03 ± 0.045,1.01 ± 0.013,1.02 ± 0.05,1.04 ± 0.1,1.09 ± 0.075
UniProt Q9BW83|Q9BW83-2,0.972 ± 0.019,1.05 ± 0.059,0.971 ± 0.02,0.958 ± 0.013,0.911 ± 0.036,0.95 ± 0.018,0.916 ± 0.016,0.944 ± 0.0068
CBX8 (UniProt Q9HC52),1.01 ± 0.04,1.04 ± 0.048,1.13 ± 0.013,1.24 ± 0.14,1.42 ± 0.15,1.61 ± 0.15,1.74 ± 0.17,1.86 ± 0.23
